According to the supplement of paper PMC3334620:
In all, about 33,000 sequences were measured (“E-score (-0.5 to 0.5)”: median about -0.012, highest 2% from about 0.29 on). What follows is part of a selection rich in the highest values, with near analogues and random picks from the rest.

The sequences below were run against T1, Ybr033w (UniProt P38073) (assay: PBM E-score (8-mer binding enrichment) (E-score (-0.5 to 0.5)); higher = stronger / more preferred TF binding). Details: protein concentration: 200 nM; construct: GST-full length.
T1 sequence: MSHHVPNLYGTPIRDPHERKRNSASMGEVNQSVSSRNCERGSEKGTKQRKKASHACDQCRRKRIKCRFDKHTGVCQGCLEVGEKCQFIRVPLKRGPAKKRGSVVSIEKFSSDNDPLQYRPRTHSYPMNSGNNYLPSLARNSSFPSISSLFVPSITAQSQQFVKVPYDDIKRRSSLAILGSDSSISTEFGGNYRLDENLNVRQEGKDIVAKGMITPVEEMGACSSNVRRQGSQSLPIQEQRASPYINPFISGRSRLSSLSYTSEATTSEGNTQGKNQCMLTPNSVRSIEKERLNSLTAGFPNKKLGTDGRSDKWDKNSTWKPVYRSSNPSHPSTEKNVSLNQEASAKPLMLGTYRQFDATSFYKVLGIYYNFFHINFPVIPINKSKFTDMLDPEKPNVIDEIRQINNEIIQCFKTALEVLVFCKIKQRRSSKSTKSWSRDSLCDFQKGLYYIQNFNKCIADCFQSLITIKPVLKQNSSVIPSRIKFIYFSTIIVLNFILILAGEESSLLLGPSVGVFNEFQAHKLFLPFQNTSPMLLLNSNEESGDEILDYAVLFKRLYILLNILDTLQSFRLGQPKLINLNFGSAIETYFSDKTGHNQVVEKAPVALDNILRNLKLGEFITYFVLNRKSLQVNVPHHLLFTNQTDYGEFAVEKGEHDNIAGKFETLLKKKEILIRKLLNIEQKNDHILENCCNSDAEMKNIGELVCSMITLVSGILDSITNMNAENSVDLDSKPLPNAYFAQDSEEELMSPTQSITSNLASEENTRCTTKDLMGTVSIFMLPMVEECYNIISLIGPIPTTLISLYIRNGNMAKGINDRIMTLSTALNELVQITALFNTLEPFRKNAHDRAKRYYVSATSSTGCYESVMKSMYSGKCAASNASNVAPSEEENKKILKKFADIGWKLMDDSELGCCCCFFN
Procedure, shortened: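 Universal all-10-mer Agilent arrays, fresh or stripped once, were converted to double-stranded form by primer extension. GST-tagged yeast transcription factors from PURExpress in vitro transcription/translation, full-length or DNA-binding domain only, were applied at about 100-200 nM and detected with fluorescent anti-GST. After masliner normalisation, the Universal PBM Analysis Suite scored each ungapped eight-base word together with its reverse complement by E-score.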

| Sequence | PBM E-score |
| --- | --- |
| CAATAAGC | 0.0395 |
| GATGCTAC | 0.0488 |
| CAAGGTCG | -0.0398 |
| CTCGTGGC | -0.173 |
| TTAAGGAA | 0.218 |
| AATCAGCT | 0.185 |
| AATTTATG | 0.317 |
| GTATTCCA | -0.0248 |
| AGCTAATA | 0.078 |
| GATATATA | 0.289 |
| ACGTATAC | 0.181 |
| ATGTTCCA | 0.332 |
| ACTTTTAC | 0.327 |
| AATAATAA | 0.399 |
| ACCCAGGG | -0.287 |
| GTGCCACA | -0.302 |
| TAAACTCA | 0.147 |
| AGTAGCAC | -0.0755 |
| ACACGTGT | -0.0649 |
| AGTTAATG | 0.216 |
| GGTGAGAC | 0.0001 |
| AATCCTAA | 0.0561 |
| AATATGAC | 0.109 |
| CCGTCGAG | 0.102 |
| ATTCACAG | 0.0908 |

| Sequence | PBM E-score |
| --- | --- |
| ATGTGTTA | 0.163 |
| CGTGTGAG | -0.225 |
| GAAAAACA | 0.295 |
| CCGCTTGA | -0.162 |
| ATCCATGC | 0.0934 |
| GCATCGCC | -0.17 |
| AAATAAAG | 0.281 |
| AGGAACAT | 0.399 |
| AAGATATC | 0.117 |
| AACGACTC | -0.219 |
| CCCTTACC | -0.131 |
| AATAATGA | 0.247 |
| AGTGCTTA | -0.00926 |
| AAATAATT | 0.388 |
| ATCGAGCG | -0.089 |
| TATCACCA | 0.0892 |
| CCCCTTTC | -0.262 |
| GCTTAATA | 0.0557 |
| ATTTCCCC | -0.0347 |
| TGAACAAA | 0.284 |
| GAATTATC | 0.305 |
| ATGATTCC | 0.336 |
| CAACAAAC | 0.161 |
| CGAACAAC | 0.077 |
| ATAACAAA | 0.29 |

| Sequence | PBM E-score |
| --- | --- |
| AATTGCCT | 0.0818 |
| ATTTACCG | 0.132 |
| AGGGAAAA | 0.296 |
| CGAACATA | 0.2 |
| GGGTATGA | 0.0197 |
| AACAAACG | 0.183 |
| ACTCTAAC | 0.17 |
| CACTCTTA | 0.0582 |
| GGATAACA | 0.0661 |
| TGATAAAA | 0.299 |
| ATCCGGGG | 0.181 |
| CGCAAATC | -0.0144 |
| CATCAAAA | 0.108 |
| AAATAAGT | 0.295 |
| GCAAATTA | 0.106 |
| ACGGAACC | -0.0347 |
| CTAAATGC | 0.0943 |
| TTAGATAA | 0.218 |
| GATTTCCC | 0.0546 |
| AGTACAAG | 0.0813 |
| ATTAACAG | 0.0928 |
| AAAATTAA | 0.308 |
| AGTAGATC | 0.164 |
| GGACCAGA | -0.0563 |
| GGCGTGAC | -0.141 |

| Sequence | PBM E-score |
| --- | --- |
| GCTGAGGA | -0.194 |
| CAGACTTA | -0.189 |
| AATTATCA | 0.324 |
| GGCCTAAC | -0.013 |
| CACTAATA | 0.0444 |
| ATTTTTGG | 0.0437 |
| CTATGCGA | -0.0724 |
| ATAATATA | 0.321 |
| ATATCCAC | 0.145 |
| ATAATTAA | 0.414 |
| AGGCGAGC | -0.174 |
| AGAAAAAT | 0.269 |
| GAAAATAA | 0.304 |
| AAAAATTC | 0.228 |
| AATAGTGG | 0.0387 |
| GGGAATAA | 0.355 |
| CTAGACAA | -0.0833 |
| AGGAATAT | 0.353 |
| AATTACTA | 0.234 |
| CAAGTCTC | -0.0267 |
| AATAATGG | 0.162 |
| CTCTGCTC | -0.16 |
| CCTGCACG | -0.159 |
| ATTTTACA | 0.0461 |
| CTTTTCGC | 0.241 |

| Sequence | PBM E-score |
| --- | --- |
| AATTTACA | 0.134 |
| AATGCGAT | -0.0207 |
| GATCAAAA | 0.296 |
| ACTTTTAA | 0.125 |
| CTCACGGC | -0.261 |
| GGTTCTGA | -0.0472 |
| ATTAAACA | 0.312 |
| ACAACCAG | 0.102 |
| CTTACTAA | 0.143 |
| AACGATGG | -0.0425 |
| CGAAATAA | 0.264 |
| AACTATAC | 0.151 |
| ATAATTAG | 0.272 |
| CTATATTA | 0.284 |
| ATACCTAT | 0.102 |
| AATTCACT | 0.249 |
| AAACTACG | 0.0517 |
| CTGGCCTA | -0.0592 |
| TTGAAAAA | 0.237 |
| TAATATGA | 0.284 |
| AATCGTCA | -0.0213 |
| AATATTGG | 0.047 |
| GACGAGTA | 0.0188 |
| AATTGTAC | 0.337 |
| CCACTTAC | 0.0573 |

| Sequence | PBM E-score |
| --- | --- |
| AATATGAT | 0.317 |
| AATATACA | 0.316 |
| GAAATAAA | 0.247 |
| TTCGCAAA | 0.225 |
| ATTAACCC | 0.237 |
| AATTAAAA | 0.112 |
| AGGAAGAT | 0.323 |
| AGCCCAAT | -0.125 |
| ATATAAAC | 0.142 |
| GAATATCC | 0.227 |
| ATTAATGA | 0.354 |
| AACTTGAG | -0.167 |
| AAGTAATA | 0.0769 |
| AGTGGCTG | -0.145 |
| ACTGAACC | 0.00627 |
| CCCAAGCA | -0.0848 |
| AGCACTTC | 0.0586 |
| CAATGAGG | -0.14 |
| CCTGAATA | 0.186 |
| GTGCTGGA | -0.0549 |
| ATAGCTTG | -0.0519 |
| CTGGCTTC | -0.174 |
| AGGATTAG | 0.161 |
| GGCTGTCA | -0.0424 |
| AATATCAG | 0.299 |

| Sequence | PBM E-score |
| --- | --- |
| GAAATCTA | 0.116 |
| AAAAAAGT | 0.353 |
| GAAAATTC | 0.285 |
| TATTAAGA | 0.168 |
| TGGAAGAA | 0.347 |
| CGCGATCA | 0.0933 |
| GAATATGA | 0.203 |
| ATGCTTCA | 0.0658 |
| TAATTATA | 0.382 |
| CATCTGTA | -0.105 |
| ATACGGTA | 0.125 |
| AAATATTC | 0.37 |
| AGCTCACG | -0.088 |
| ATATTCAA | 0.3 |
| CTGTTAAA | 0.109 |
| ATTGGCTA | 0.117 |
| GATGTTCA | -0.079 |
| CGCCCCCC | -0.434 |
| GTTCATTA | 0.221 |
| TGAGCCCA | -0.0977 |
| TAAATACA | 0.229 |
| GGCTACCA | -0.203 |
| AAAATAGA | 0.332 |
